# Residue numbers refer to the chain shown, from its start.
# What was measured:
# Assay in all cases: PBM; 200 nM protein, PBS
# Settings in all cases: dsDNA, one strand shown
# [1] = target: HESX1 (Homo sapiens, UniProt Q9UBX0 95-180, R165K)
# [2] = target: HOXC9 (Homo sapiens, UniProt P31274 178-260, K195R)
# [3] = target: HOXA7 (Homo sapiens, UniProt P31268 116-202)
# [4] = target: HESX1 (Homo sapiens, UniProt Q9UBX0 95-180)
# [5] = target: HOXC9 (Homo sapiens, UniProt P31274 178-260)
# [6] = target: HOXC9 (Homo sapiens, UniProt P31274 178-260, R193K)
# [7] = target: HESX1 (Homo sapiens, UniProt Q9UBX0 95-180, R109Q)
# [8] = target: HESX1 (Homo sapiens, UniProt Q9UBX0 95-180, P111T)
# [9] = target: HOXC9 (Homo sapiens, UniProt P31274 178-260, R222W)
# [10] = target: HESX1 (Homo sapiens, UniProt Q9UBX0 95-180, F115L)
# [11] = target: HOXA7 (Homo sapiens, UniProt P31268 116-202, W177C)
# [12] = target: NKX3-2 (Homo sapiens, UniProt P78367 192-278, P234S)
# [13] = target: NKX3-2 (Homo sapiens, UniProt P78367 192-278)
# [14] = target: T1, NKX2-4 (Homo sapiens, UniProt Q9H2Z4 175-261, P217L)
# T1 sequence: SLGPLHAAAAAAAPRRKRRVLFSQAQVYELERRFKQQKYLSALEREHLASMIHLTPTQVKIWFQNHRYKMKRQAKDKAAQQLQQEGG
# [15] = target: T2, NKX2-4 (Homo sapiens, UniProt Q9H2Z4 175-261, T231S)
# T2 sequence: T1 sequence with L43P, T57S
# [16] = target: T3, NKX2-4 (Homo sapiens, UniProt Q9H2Z4 175-261)
# T3 sequence: T1 sequence with L43P
# [17] = target: ALX1 (Homo sapiens, UniProt Q15699 118-204, L144V)
# [18] = target: ALX1 (Homo sapiens, UniProt Q15699 118-204, L144R)
# [19] = target: T4, NKX2-4 (Homo sapiens, UniProt Q9H2Z4 175-261, R246Q)
# T4 sequence: T1 sequence with L43P, R72Q
# [20] = target: ALX1 (Homo sapiens, UniProt Q15699 118-204)
# [21] = target: ALX3 (Homo sapiens, UniProt O95076 139-225, N203Q)
# [22] = target: ALX3 (Homo sapiens, UniProt O95076 139-225)
# [23] = target: ALX3 (Homo sapiens, UniProt O95076 139-225, L168Q)
# [24] = target: ALX3 (Homo sapiens, UniProt O95076 139-225, L168V)
# [25] = target: ALX3 (Homo sapiens, UniProt O95076 139-225, N203S)
# Chain of ALX3 (Homo sapiens, UniProt O95076 139-225, N203S) (O95076 139-225 N203S): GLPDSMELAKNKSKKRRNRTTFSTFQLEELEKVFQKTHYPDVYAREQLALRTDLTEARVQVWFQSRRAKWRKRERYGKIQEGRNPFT
# Chain of HESX1 (Homo sapiens, UniProt Q9UBX0 95-180, R109Q) (Q9UBX0 95-180 R109Q): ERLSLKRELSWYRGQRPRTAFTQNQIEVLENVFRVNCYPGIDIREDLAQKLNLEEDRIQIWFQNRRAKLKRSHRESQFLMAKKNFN
# Chain of HESX1 (Homo sapiens, UniProt Q9UBX0 95-180) (Q9UBX0 95-180): as the sequence (Q9UBX0 95-180 R109Q) above, with Q15R counted along it
# Chain of HESX1 (Homo sapiens, UniProt Q9UBX0 95-180, F115L) (Q9UBX0 95-180 F115L): as the sequence (Q9UBX0 95-180 R109Q) above, with Q15R, F21L counted along it
# Chain of HESX1 (Homo sapiens, UniProt Q9UBX0 95-180, P111T) (Q9UBX0 95-180 P111T): as the sequence (Q9UBX0 95-180 R109Q) above, with Q15R, P17T counted along it
# Chain of HESX1 (Homo sapiens, UniProt Q9UBX0 95-180, R165K) (Q9UBX0 95-180 R165K): as the sequence (Q9UBX0 95-180 R109Q) above, with Q15R, R71K counted along it
# Chain of ALX1 (Homo sapiens, UniProt Q15699 118-204) (Q15699 118-204): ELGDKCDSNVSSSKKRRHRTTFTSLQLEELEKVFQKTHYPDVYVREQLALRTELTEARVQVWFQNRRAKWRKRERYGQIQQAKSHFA
# Chain of HOXA7 (Homo sapiens, UniProt P31268 116-202) (P31268 116-202): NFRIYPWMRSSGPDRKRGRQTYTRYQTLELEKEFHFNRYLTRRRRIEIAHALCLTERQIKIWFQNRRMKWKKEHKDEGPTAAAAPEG
# Chain of ALX1 (Homo sapiens, UniProt Q15699 118-204, L144R) (Q15699 118-204 L144R): as the sequence (Q15699 118-204) above, with L27R counted along it
# Chain of ALX1 (Homo sapiens, UniProt Q15699 118-204, L144V) (Q15699 118-204 L144V): as the sequence (Q15699 118-204) above, with L27V counted along it
# Chain of HOXA7 (Homo sapiens, UniProt P31268 116-202, W177C) (P31268 116-202 W177C): as the sequence (P31268 116-202) above, with W62C counted along it
# Chain of HOXC9 (Homo sapiens, UniProt P31274 178-260, K195R) (P31274 178-260 K195R): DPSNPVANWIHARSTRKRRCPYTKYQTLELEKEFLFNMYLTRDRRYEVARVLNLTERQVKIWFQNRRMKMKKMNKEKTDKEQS
# Chain of ALX3 (Homo sapiens, UniProt O95076 139-225) (O95076 139-225): as the sequence (O95076 139-225 N203S) above, with S65N counted along it
# Chain of ALX3 (Homo sapiens, UniProt O95076 139-225, L168Q) (O95076 139-225 L168Q): as the sequence (O95076 139-225 N203S) above, with L30Q, S65N counted along it
# Chain of HOXC9 (Homo sapiens, UniProt P31274 178-260) (P31274 178-260): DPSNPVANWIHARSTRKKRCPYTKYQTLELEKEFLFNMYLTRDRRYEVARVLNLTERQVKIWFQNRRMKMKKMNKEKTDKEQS
# Chain of NKX3-2 (Homo sapiens, UniProt P78367 192-278) (P78367 192-278): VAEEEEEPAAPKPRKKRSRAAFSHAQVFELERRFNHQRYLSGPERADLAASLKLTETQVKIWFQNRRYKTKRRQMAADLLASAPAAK
# Chain of NKX3-2 (Homo sapiens, UniProt P78367 192-278, P234S) (P78367 192-278 P234S): as the sequence (P78367 192-278) above, with P43S counted along it
# Chain of ALX3 (Homo sapiens, UniProt O95076 139-225, N203Q) (O95076 139-225 N203Q): as the sequence (O95076 139-225 N203S) above, with S65Q counted along it
# Chain of HOXC9 (Homo sapiens, UniProt P31274 178-260, R193K) (P31274 178-260 R193K): as the sequence (P31274 178-260) above, with R16K counted along it
# Chain of ALX3 (Homo sapiens, UniProt O95076 139-225, L168V) (O95076 139-225 L168V): as the sequence (O95076 139-225 N203S) above, with L30V, S65N counted along it
# Chain of HOXC9 (Homo sapiens, UniProt P31274 178-260, R222W) (P31274 178-260 R222W): as the sequence (P31274 178-260) above, with R45W counted along it
sequence,measurement,setting,value
CCGTAGGC,binding signal,[1],"6.41 upbm affinity estimate (log intensity, higher = more binding, comparable within an allelic series)"
same,binding signal,[2],"9.73 upbm affinity estimate (log intensity, higher = more binding, comparable within an allelic series)"
same,binding signal,[3],"8.48 upbm affinity estimate (log intensity, higher = more binding, comparable within an allelic series)"
same,binding signal,[4],"6.44 upbm affinity estimate (log intensity, higher = more binding, comparable within an allelic series)"
same,binding signal,[5],"9.68 upbm affinity estimate (log intensity, higher = more binding, comparable within an allelic series)"
same,binding signal,[6],"9.78 upbm affinity estimate (log intensity, higher = more binding, comparable within an allelic series)"
same,binding signal,[7],"6.53 upbm affinity estimate (log intensity, higher = more binding, comparable within an allelic series)"
same,binding signal,[8],"6.41 upbm affinity estimate (log intensity, higher = more binding, comparable within an allelic series)"
same,binding signal,[9],"9.77 upbm affinity estimate (log intensity, higher = more binding, comparable within an allelic series)"
same,binding signal,[10],"6.48 upbm affinity estimate (log intensity, higher = more binding, comparable within an allelic series)"
same,binding signal,[11],"8.4 upbm affinity estimate (log intensity, higher = more binding, comparable within an allelic series)"
same,binding signal,[12],"10.5 upbm affinity estimate (log intensity, higher = more binding, comparable within an allelic series)"
same,binding signal,[13],"10.4 upbm affinity estimate (log intensity, higher = more binding, comparable within an allelic series)"
ACGCTGCG,binding signal,[1],"6.32 upbm affinity estimate (log intensity, higher = more binding, comparable within an allelic series)"
same,binding signal,[14],"9.63 upbm affinity estimate (log intensity, higher = more binding, comparable within an allelic series)"
same,binding signal,[15],"9.6 upbm affinity estimate (log intensity, higher = more binding, comparable within an allelic series)"
same,binding signal,[16],"9.57 upbm affinity estimate (log intensity, higher = more binding, comparable within an allelic series)"
same,binding signal,[4],"6.32 upbm affinity estimate (log intensity, higher = more binding, comparable within an allelic series)"
same,binding signal,[17],"6.28 upbm affinity estimate (log intensity, higher = more binding, comparable within an allelic series)"
same,binding signal,[18],"6.23 upbm affinity estimate (log intensity, higher = more binding, comparable within an allelic series)"
same,binding signal,[19],"9.58 upbm affinity estimate (log intensity, higher = more binding, comparable within an allelic series)"
same,binding signal,[7],"6.51 upbm affinity estimate (log intensity, higher = more binding, comparable within an allelic series)"
same,binding signal,[8],"6.42 upbm affinity estimate (log intensity, higher = more binding, comparable within an allelic series)"
same,binding signal,[10],"6.51 upbm affinity estimate (log intensity, higher = more binding, comparable within an allelic series)"
same,binding signal,[20],"6.21 upbm affinity estimate (log intensity, higher = more binding, comparable within an allelic series)"
CCGAGCCG,binding signal,[1],"6.36 upbm affinity estimate (log intensity, higher = more binding, comparable within an allelic series)"
same,binding signal,[3],"8.34 upbm affinity estimate (log intensity, higher = more binding, comparable within an allelic series)"
same,binding signal,[4],"6.14 upbm affinity estimate (log intensity, higher = more binding, comparable within an allelic series)"
same,binding signal,[17],"6.19 upbm affinity estimate (log intensity, higher = more binding, comparable within an allelic series)"
same,binding signal,[21],"7.62 upbm affinity estimate (log intensity, higher = more binding, comparable within an allelic series)"
same,binding signal,[18],"6.2 upbm affinity estimate (log intensity, higher = more binding, comparable within an allelic series)"
same,binding signal,[22],"7.46 upbm affinity estimate (log intensity, higher = more binding, comparable within an allelic series)"
same,binding signal,[7],"6.38 upbm affinity estimate (log intensity, higher = more binding, comparable within an allelic series)"
same,binding signal,[23],"7.56 upbm affinity estimate (log intensity, higher = more binding, comparable within an allelic series)"
same,binding signal,[8],"6.22 upbm affinity estimate (log intensity, higher = more binding, comparable within an allelic series)"
same,binding signal,[24],"7.69 upbm affinity estimate (log intensity, higher = more binding, comparable within an allelic series)"
same,binding signal,[10],"6.62 upbm affinity estimate (log intensity, higher = more binding, comparable within an allelic series)"
same,binding signal,[11],"8.22 upbm affinity estimate (log intensity, higher = more binding, comparable within an allelic series)"
same,binding signal,[20],"6.32 upbm affinity estimate (log intensity, higher = more binding, comparable within an allelic series)"
same,binding signal,[25],"7.67 upbm affinity estimate (log intensity, higher = more binding, comparable within an allelic series)"

# Source: article PMC11006913
